The molecules below were run against Calmodulin-1 (Homo sapiens) (UniProt P0DP23) (assay: calcium-bound CALM1 binders on microarrays, profiling panel, artefact control for SMM control-protein annotation, biochemical, small-molecule microarray, Cy5-labelled CALM1, plus calcium (AID 1112;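 also: score merges spot fluorescence with signal to noise from triplicate slides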)). Conditions: Cy5-CALM1 binding fluorescence, higher = more signal.

Row | SMILES | composite z-score
1 | COc1ccc([Si](C)(C)[C@@H]2[C@@H](CC(=O)N3Cc4ccccc4C[C@H]3CO)O[C@]3(C(=O)N(C)c4ccccc43)[C@H]2C)cc1 | -0.0353
2 | O=C(N1CCCCC1)[C@@]1(CCS(=O)(=O)c2ccccc2)COC(c2ccc(OCCCO)cc2)=N1 | -0.438
3 | O=C1NC(=O)C2C1C=CC(C(O)CCc1ccccc1)N2Nc1ccc(Cl)cc1Cl (configuration not stated) | 0.819
4 | C=CCC(OC(C)=O)[C@@H]1[C@@H](N(Cc2cc3ccccc3o2)C(=O)c2ccc(-c3ccccc3)cc2)c2cc(OCCCO)ccc2N1C(=O)c1ccc2ccccc2c1 (some centres not stated) | 0.185
5 | CCOC(=O)C[C@H]1[C@H](OC(=O)Cc2ccc3c(c2)OCO3)[C@@H](NC(=O)Cc2ccc(OC)cc2)c2cc(OCCCO)ccc2N1C(=O)c1ccc2ccccc2n1 | -0.0545
6 | COC(=O)c1c2oc(c1C(=O)OC)C(=O)N(Cc1ccccc1)Cc1cn(nn1)C[C@H](Cc1ccccc1)NC(=O)N[C@H](CO)CC2 | -0.464
7 | NC(N)=NCCCn1cc(CNC(=O)[C@@H](N)Cc2ccccc2)nn1 | -0.458
8 | NC(=O)N1C(=O)C2C(C1=O)C1C=C(CCCO)C2C(c2cccs2)N1Cc1cccc(OC(F)(F)F)c1 (configuration not stated) | 0.632
9 | CCOC(=O)C[C@H]1[C@H](OC(=O)c2cc3ccccc3oc2=O)[C@@H](NC(=O)Cc2ccc(OC)cc2)c2cc(OCCCO)ccc2N1C(=O)c1ccc2ccccc2n1 | -0.399
10 | COCCOC(=O)N1C(=O)[C@@]2(c3cc(C#CC4=CCCCC4)ccc31)[C@H](c1ccc(OCCO)cc1)N1[C@H](c3ccccc3)[C@H](c3ccccc3)OC(=O)[C@H]1[C@@H]2C(=O)NC[C@H](O)c1ccccc1 | 0.458
11 | COC(=O)c1nc2oc1CC[C@@H](CO)NC(=O)N(C)Cc1cnnn1C[C@H](Cc1ccccc1)NC2=O | -0.319
12 | CN1C(=O)C2C=CC(C(O)COCc3ccccc3)N(N(c3ccccc3)c3ccccc3)C2C1=O (configuration not stated) | 0.667
13 | COc1cc2c(cc1O)C(C)N(Cc1ccc([N+](=O)[O-])o1)CC2 (configuration not stated) | 1.21
14 | C=CCOC(=O)[C@H]1[C@@H]2C(=O)O[C@@H](c3ccccc3)[C@@H](c3ccccc3)N2[C@@H](c2ccc(OCCOC(=O)[C@@H]3C[C@@H]4C(=O)N[C@@H](CCCCN(C)C)C(=O)N4[C@@H]3c3ccc(O)cc3)cc2)[C@]12C(=O)Nc1ccccc12 | -1.07
15 | CCOC(=O)C1=C[C@@H](c2ccccc2)N(S(=O)(=O)c2ccc(C)cc2)[C@H]1c1ccccc1Cl | -0.651
16 | C[N+](C)(C)CCCCCCNC(=O)[C@H]1C[C@H]2C(=O)NCC(=O)N2[C@H]1c1ccc(O)cc1 | -1.16
17 | COc1cc(CO)cc(I)c1O[C@H]1C=C(C(=O)NCCO)C[C@@H](NCc2ccc(F)cc2)[C@@H]1O | -0.918
18 | COC1OC[C@]2(C)[C@H]3C4=C(CN2C(=O)OC(C)(C)C)[C@H](C)C(CO)C(CO)C4CC[C@@H]13 (some centres not stated) | 1.39
19 | O=C1O[C@H](c2ccccc2)[C@H](c2ccccc2)N2[C@H]1[C@@H](C(=O)Nc1nc3ccccc3s1)[C@]1(C(=O)Nc3ccc(C#CCCO)cc31)[C@H]2c1ccc(O)cc1 | -0.0808
20 | C=CCC(OC(C)=O)[C@@H]1[C@@H](N(Cc2cc3ccccc3o2)C(=O)Cc2ccc(F)cc2)c2cc(OCCCO)ccc2N1C(=O)c1ccc2ccccc2c1 (some centres not stated) | -0.06
21 | OCCCC1=CC(c2ccc(CN3CCCC3)cc2)N(Cc2sc3ccccc3c2Cl)CC1 (configuration not stated) | -0.585
22 | O=C1O[C@H](c2ccccc2)[C@H](c2ccccc2)N2[C@H]1[C@@H](C(=O)N1CCN(c3ncccn3)CC1)[C@]1(C(=O)Nc3ccc(C#CC4(O)CCCCCC4)cc31)[C@H]2c1ccc(OCCO)cc1 | 1.24
23 | O=C1C2C=CC(C(O)c3ccc(Br)cc3)N(Nc3ccccc3F)C2C(=O)N1c1ccccc1 (configuration not stated) | 0.666
24 | COCCOC(=O)N1C(=O)[C@@]2(c3cc(C#CCC(C(=O)OC)C(=O)OC)ccc31)[C@H](C(=O)N1CCc3cc(OC)c(OC)cc3C1)[C@H]1C(=O)O[C@H](c3ccccc3)[C@H](c3ccccc3)N1[C@@H]2c1ccc(OCCO)cc1 | -0.551
25 | CC(CO)N1C(=O)[C@@H]2[C@H]3C(=O)OCC=C[C@H]3OC23C=CCN(CCN2CCOCC2)C(=O)[C@@H]13 (some centres not stated) | -1.55
26 | C=C(COC)C(=O)CC[C@@H](OC(=O)c1cccnc1)c1ccc(OCCO)cc1 | -0.804
27 | COC(=O)[C@@]1(Cc2ccc(OC)cc2)[C@H]2c3cc(C(=O)N4CCCC4)n(Cc4cccc5ccccc45)c3C[C@H]2CN1C(=O)c1ccccc1 | 0.498

Source: PubChem BioAssay
